From PubChem BioAssay (NCI) come the findings set out here.

Compounds without any hit were thinned out: in the full panel of roughly 83,000, 20% have a hit.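 Assay: single dose, 48 h. Readout: percent growth (0 = no net growth; negative = cell death). Active: <10.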 Calls of active or inactive are those of the source.

The first assay has as its system NCI-H460 lung. In words: NCI-60 one-dose screen, 48 h (100 = growth as untreated, 0 = no growth, -100 = all killed). The settings on record: 10 µM unless noted.
On to `CC(=O)O[C@H]1CC[C@]2(C)[C@H]3CC=C4[C@@H]5CC(C)(C)CC[C@]5(C(=O)OCC(COC(=O)C(Cl)Cl)(COC(=O)C(Cl)Cl)NC(=O)C(Cl)Cl)CC[C@@]4(C)[C@]3(C)CC[C@H]2C1(C)C`, for which the growth was 49.4% (inactive).

For the compound `Clc1ccc(Cl)c(N=Cc2ccc3c(c2)OCO3)c1`, the growth is 116% (inactive).

Take `CCN(CC)c1ccc2c(cc1=O)[C@@H](NC(C)=O)CCc1cc(OC)c(OC)c(OC)c1-2`: the growth is 3.44% (active).

Turning to `COc1ccc(CNc2c3ccccc3nc3ccc(OC)cc23)cc1`, the growth was 6.48% (active).

Turning to `NC(=O)c1ccc[n+](Cc2ccccc2)c1`, the growth is 108% (inactive).

As to `N/N=C(\C(=N\N)c1ccccc1)c1ccccc1`, the growth was 108% (inactive).

With `CC1=C(O)C(=O)CC1`, the growth is 109% (inactive).

With `CCN(CC)CCCC(C)Nc1ccnc2ccc(Oc3ccccc3)cc12` (stereo not drawn), the growth is 95.2% (inactive).

For the compound `COc1cc2ncnc(Nc3ccc(S(=O)(=O)Nc4nccs4)cc3)c2cc1OCCCN1CCOCC1`, the growth is 105% (inactive).

`CC(=O)Cc1ccccn1`: the growth is 105% (inactive).

On to `CC1OC(n2c3ccccc3c3c4c(c5c6ccccc6[nH]c5c32)C(=O)N(CCN[C@H]2CCC[C@@H]2N)C4=O)CC(O)C1O` (stereo partly drawn), for which the growth was 2.3% (active).

Turning to `O=C(C(=O)N1CCCC1)c1cn(CCCn2cc(C(=O)C(=O)N3CCCC3)c3cc(Br)ccc32)c2ccc(Br)cc12`, the growth was 53.4% (inactive).

As to `CCCCCCCOc1cccc(/C=C2\N=C3SCCCN3C2=O)c1`, the growth was 103% (inactive).

As to `COc1ccc(NC(=O)c2sc3c(=O)[nH]c(C(F)(F)F)nc3c2C)cc1`, the growth was 115% (inactive).

For `C=C[C@H]1CCC/C=C/[C@@H]2C[C@H](O)C[C@H]2[C@H](O)/C=C/C(=O)O1`, the growth was 7.05% (active).

For `C=CC(=O)N1CN(C(=O)C=C)CN(C(=O)C=C)C1`, the growth is 102% (inactive).

As to `CC(C)CCSc1nc(Nc2ccccc2)c(C#N)c(-c2ccc(F)cc2)n1`, the growth was 6.55% (active).

On to `COC(=O)c1ccc2c(c1)nc(-c1cc3ccccc3[nH]c1=O)n2-c1cc(C(C)(C)C)[nH]n1`, for which the growth is 45.4% (inactive).

For the compound `O=C1NN(C(=O)c2ccccc2)C(c2ccc(Cl)c(Cl)c2)=C/C1=C\c1ccccc1[N+](=O)[O-]`, the growth is -25% [6.75 µM] (active).

With `O=C(CCl)Nc1ccc2c(c1)C(=O)c1ccccc1C2=O`, the growth was 3.8% (active).

`CCOC(=O)C1C(=O)C=C(c2cc(OC)c(OC)c(OC)c2)CC1c1sc(N(C)Cc2ccccc2)nc1Cl` (stereo not drawn): the growth was 86.3% (inactive).

For the compound `N/C(=N\OC(=O)c1ccccc1)C(C(=O)NOC(=O)c1ccccc1)C1CCCCC1` (stereo not drawn), the growth was 34.5% (inactive).

Turning to `C=C(C)[C@@H]1CC[C@]2(C(=O)O)CC[C@]3(C)[C@H](CC[C@@H]4[C@@]5(C)C[C@@H](CC#Cc6ccc(C(C)=O)s6)[C@H](O)C(C)(C)[C@@H]5CC[C@]43C)[C@@H]12`, the growth was 42.7% (inactive).

Turning to `CC(C)[C@@H]1C=C2CC[C@H]3[C@](C)(CN)CCC[C@]3(C)[C@H]2CC1`, the growth is -69.7% (active).

Consider `COc1ccc(-c2cc(-c3cn(-c4cccc(Cl)c4)nc3-c3ccc(OC)cc3)[nH]c(=S)n2)cc1`, for which the growth is 33.5% (inactive).

Take `CCN1CCN(Cc2ccc(NC(=O)Nc3ccc(-n4ccc5c(NC(=O)c6ccccc6)nccc54)cc3)cc2C(F)(F)F)CC1`: the growth is -44.3% (active).

On to `Clc1ccc(C2=NN[C@H](c3cn(-c4ccccc4)nc3-c3ccccc3)C2)cc1`, for which the growth is 45.5% (inactive).

As to `CC(C)CC1NC(=O)C(CC(C)C)N(CO)C1=O` (stereo not drawn), the growth is 116% (inactive).

Consider `c1ccc(-c2ccc(-c3ccccc3)[nH]2)cc1`, for which the growth is 103% (inactive).

Turning to `C=CCN(CC#N)CC=C`, the growth is 115% (inactive).

`COc1ccc2c(c1)sc1nc(-c3ccccc3)c(-c3cccc4ccccc34)n12`: the growth is 8.82% (active).

On to `CC(C)c1nc2ccccc2n1CC(=O)N/N=C/c1cccc(O)c1`, for which the growth was 102% (inactive).

For `CCCCCCCC/C=C\CCCCCCCC(=O)OCCCCCC`, the growth is 111% (inactive).

As to `CCN(CC)c1ccc(/C=N/NC(=O)c2ccc(S(C)(=O)=O)cc2)c(O)c1`, the growth is 3.28% (active).

For `CC(=O)CC(c1ccc([N+](=O)[O-])cc1)c1c(O)c2ccccc2oc1=O` (stereo not drawn), the growth was 104% (inactive).

On to `CC1CCCN(CCCCOc2ccc(-c3ccc(C#N)cc3)cc2)C1` (stereo not drawn), for which the growth is 99.1% (inactive).

Take `Cn1c(-c2ccccc2)cc(=O)n1-c1ccccc1`: the growth was 117% (inactive).

Turning to `O=C(NCCN1CCCC1)n1cc(-c2ccncc2)c(-c2cc(O)cc(Cl)c2)n1`, the growth was 99.2% (inactive).

For the compound `C(=Nc1ccc(-c2ccc(N=Cc3ccccc3)cc2)cc1)c1ccccc1`, the growth was 116% (inactive).

The next assay deals with NCI-H522 lung. Described as above. The following applies: 10 µM unless noted.
Consider `CC(=O)O[C@H]1CC[C@]2(C)[C@H]3CC=C4[C@@H]5CC(C)(C)CC[C@]5(C(=O)OCC(COC(=O)C(Cl)Cl)(COC(=O)C(Cl)Cl)NC(=O)C(Cl)Cl)CC[C@@]4(C)[C@]3(C)CC[C@H]2C1(C)C`, for which the growth is 41.1% (inactive).

On to `Clc1ccc(Cl)c(N=Cc2ccc3c(c2)OCO3)c1`, for which the growth was 88.7% (inactive).

For the compound `CCN(CC)c1ccc2c(cc1=O)[C@@H](NC(C)=O)CCc1cc(OC)c(OC)c(OC)c1-2`, the growth was -38.8% (active).

For `COc1ccc(CNc2c3ccccc3nc3ccc(OC)cc23)cc1`, the growth was 26.2% (inactive).

With `NC(=O)c1ccc[n+](Cc2ccccc2)c1`, the growth is 99.3% (inactive).

In the case of `N/N=C(\C(=N\N)c1ccccc1)c1ccccc1`, the growth was 86.6% (inactive).

As to `CC1=C(O)C(=O)CC1`, the growth is 115% (inactive).

With `CCN(CC)CCCC(C)Nc1ccnc2ccc(Oc3ccccc3)cc12` (stereo not drawn), the growth is 36.2% (inactive).

In the case of `COc1cc2ncnc(Nc3ccc(S(=O)(=O)Nc4nccs4)cc3)c2cc1OCCCN1CCOCC1`, the growth was 88.6% (inactive).

Regarding `CC(=O)Cc1ccccn1`, the growth was 92.5% (inactive).

Take `CC1OC(n2c3ccccc3c3c4c(c5c6ccccc6[nH]c5c32)C(=O)N(CCN[C@H]2CCC[C@@H]2N)C4=O)CC(O)C1O` (stereo partly drawn): the growth was 16.9% (inactive).

On to `O=C(C(=O)N1CCCC1)c1cn(CCCn2cc(C(=O)C(=O)N3CCCC3)c3cc(Br)ccc32)c2ccc(Br)cc12`, for which the growth is 62% (inactive).

On to `CCCCCCCOc1cccc(/C=C2\N=C3SCCCN3C2=O)c1`, for which the growth was 62.3% (inactive).

In the case of `COc1ccc(NC(=O)c2sc3c(=O)[nH]c(C(F)(F)F)nc3c2C)cc1`, the growth is 79.5% (inactive).

Turning to `C=C[C@H]1CCC/C=C/[C@@H]2C[C@H](O)C[C@H]2[C@H](O)/C=C/C(=O)O1`, the growth is -37.8% (active).

As for `C=CC(=O)N1CN(C(=O)C=C)CN(C(=O)C=C)C1`, the growth is -35.4% (active).

As to `CC(C)CCSc1nc(Nc2ccccc2)c(C#N)c(-c2ccc(F)cc2)n1`, the growth is 61% (inactive).

Take `COC(=O)c1ccc2c(c1)nc(-c1cc3ccccc3[nH]c1=O)n2-c1cc(C(C)(C)C)[nH]n1`: the growth was -2.05% (active).

Turning to `O=C1NN(C(=O)c2ccccc2)C(c2ccc(Cl)c(Cl)c2)=C/C1=C\c1ccccc1[N+](=O)[O-]`, the growth was -11.1% [6.75 µM] (active).

For the compound `O=C(CCl)Nc1ccc2c(c1)C(=O)c1ccccc1C2=O`, the growth is -68.2% (active).

With `CCOC(=O)C1C(=O)C=C(c2cc(OC)c(OC)c(OC)c2)CC1c1sc(N(C)Cc2ccccc2)nc1Cl` (stereo not drawn), the growth was 67% (inactive).

Consider `N/C(=N\OC(=O)c1ccccc1)C(C(=O)NOC(=O)c1ccccc1)C1CCCCC1` (stereo not drawn), for which the growth was -46.9% (active).

Take `C=C(C)[C@@H]1CC[C@]2(C(=O)O)CC[C@]3(C)[C@H](CC[C@@H]4[C@@]5(C)C[C@@H](CC#Cc6ccc(C(C)=O)s6)[C@H](O)C(C)(C)[C@@H]5CC[C@]43C)[C@@H]12`: the growth is 26% (inactive).

In the case of `CC(C)[C@@H]1C=C2CC[C@H]3[C@](C)(CN)CCC[C@]3(C)[C@H]2CC1`, the growth is 86.7% (inactive).

With `COc1ccc(-c2cc(-c3cn(-c4cccc(Cl)c4)nc3-c3ccc(OC)cc3)[nH]c(=S)n2)cc1`, the growth was 77.7% (inactive).

Regarding `CCN1CCN(Cc2ccc(NC(=O)Nc3ccc(-n4ccc5c(NC(=O)c6ccccc6)nccc54)cc3)cc2C(F)(F)F)CC1`, the growth is -87.2% (active).

In the case of `Clc1ccc(C2=NN[C@H](c3cn(-c4ccccc4)nc3-c3ccccc3)C2)cc1`, the growth was 76.3% (inactive).

For the compound `CC(C)CC1NC(=O)C(CC(C)C)N(CO)C1=O` (stereo not drawn), the growth was 90.4% (inactive).

Take `c1ccc(-c2ccc(-c3ccccc3)[nH]2)cc1`: the growth was 85.7% (inactive).

Take `C=CCN(CC#N)CC=C`: the growth was 97.7% (inactive).

As to `COc1ccc2c(c1)sc1nc(-c3ccccc3)c(-c3cccc4ccccc34)n12`, the growth was -11% (active).

With `CC(C)c1nc2ccccc2n1CC(=O)N/N=C/c1cccc(O)c1`, the growth was 86.6% (inactive).

For `CCCCCCCC/C=C\CCCCCCCC(=O)OCCCCCC`, the growth is 104% (inactive).

For the compound `CCN(CC)c1ccc(/C=N/NC(=O)c2ccc(S(C)(=O)=O)cc2)c(O)c1`, the growth is 9.91% (active).

On to `CC(=O)CC(c1ccc([N+](=O)[O-])cc1)c1c(O)c2ccccc2oc1=O` (stereo not drawn), for which the growth is 97.3% (inactive).

`CC1CCCN(CCCCOc2ccc(-c3ccc(C#N)cc3)cc2)C1` (stereo not drawn): the growth is 59.6% (inactive).

Turning to `Cn1c(-c2ccccc2)cc(=O)n1-c1ccccc1`, the growth is 107% (inactive).

For `O=C(NCCN1CCCC1)n1cc(-c2ccncc2)c(-c2cc(O)cc(Cl)c2)n1`, the growth is 98.6% (inactive).

Turning to `C(=Nc1ccc(-c2ccc(N=Cc3ccccc3)cc2)cc1)c1ccccc1`, the growth is 70% (inactive).
